From PubChem
BoNT A protease: BoNT/A light chain protease inhibitors, primary screen, biochemical, flow cytometry, MLPCN library; Botulinum neurotoxin type A light chain protease (Clostridium botulinum A str. ATCC 3502); multiplex microsphere protease substrate cleavage; inhibition, % at 10 µM; 360,000 tested, 0.17% active; further: plate controls were buffer without enzyme for full effect and enzyme alone for no effect
Autofluor counter: compound fluorescence in toxin protease inhibitor counterscreen; compound autofluorescence counterscreen, microsphere flow cytometry; active compounds read high; fluorescence intensity (test concentration not listed); 360,000 tested, 3.1% active; AID 624483; in the data active means fluorescence intensity above about 16000; inconclusive means no clear call, values can overlap the other calls
Anthrax LF inh2: Bacillus anthracis LF protease inhibitors, primary screen, biochemical, multiplex microsphere, MLPCN library. Lethal factor (Bacillus anthracis), P15917. multiplex microsphere protease cleavage assay. inhibition, % at 10 µM. 360,000 tested, 0.12% active. AID 588501, 2011; further: plate controls were buffer without enzyme for full effect and enzyme alone for no effect
Target sequence (P15917 whole entry, looked up): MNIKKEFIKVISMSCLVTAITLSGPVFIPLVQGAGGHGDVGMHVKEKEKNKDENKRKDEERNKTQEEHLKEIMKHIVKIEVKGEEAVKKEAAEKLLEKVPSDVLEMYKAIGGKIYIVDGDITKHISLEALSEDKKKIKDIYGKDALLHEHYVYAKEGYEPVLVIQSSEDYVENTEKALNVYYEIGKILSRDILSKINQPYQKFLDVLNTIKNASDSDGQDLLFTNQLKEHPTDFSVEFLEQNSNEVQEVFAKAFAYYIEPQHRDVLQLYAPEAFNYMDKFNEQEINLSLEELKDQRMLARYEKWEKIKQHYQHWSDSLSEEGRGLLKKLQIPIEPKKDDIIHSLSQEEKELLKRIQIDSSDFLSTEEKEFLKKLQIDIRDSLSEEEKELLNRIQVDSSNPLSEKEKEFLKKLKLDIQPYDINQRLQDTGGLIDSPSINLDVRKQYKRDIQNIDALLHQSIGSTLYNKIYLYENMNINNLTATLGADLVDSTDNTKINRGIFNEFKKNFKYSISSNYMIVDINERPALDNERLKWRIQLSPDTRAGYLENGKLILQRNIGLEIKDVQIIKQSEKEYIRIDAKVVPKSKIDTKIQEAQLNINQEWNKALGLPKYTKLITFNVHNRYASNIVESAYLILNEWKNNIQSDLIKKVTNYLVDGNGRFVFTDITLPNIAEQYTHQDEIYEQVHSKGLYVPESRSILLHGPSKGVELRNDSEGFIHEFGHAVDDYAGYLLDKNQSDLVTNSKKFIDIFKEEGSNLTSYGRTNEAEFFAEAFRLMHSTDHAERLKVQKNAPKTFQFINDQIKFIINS
FBA Mtb inh: Mtb FBA enzyme inhibitors, primary screen, biochemical, fluorescence, strain H37Rv | Fructose-bisphosphate aldolase (Mycobacterium tuberculosis (strain ATCC 25618 / H37Rv)), … | purified M. tuberculosis FBA, fluorescence read-out | inhibition, % at 1 µM | AID 588726, 2011 | 360,000 tested, 2.3% active; in the data active means inhibition above about 27%;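 further: 0% = vehicle and 100% = reference inhibitor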
BoNT-F LC inh: BoNT/F light chain protease inhibitors, primary screen, biochemical, flow cytometry, MLPCN library; Botulinum neurotoxin type F light chain protease (Clostridium botulinum); AID 588497, 2011; inhibition, % at 10 µM; Multiplex microsphere protease cleavage assay; 360,000 tested, 0.22% active; in the data active means inhibition above about 35%, passing the limit was not always enough; inconclusive means no clear call, values can overlap the other calls; further: plate controls were buffer without enzyme for full effect and enzyme alone for no effect
GDH-TPI counter-1: GDH-TPI coupling enzyme inhibitors, primary screen, artefact control for M. tuberculosis FBA inhibitor project, biochemical, absorbance, full deck; GDH-TPI coupled enzyme counterscreen, NADH absorbance; inhibition, % at 4.8 µM; 360,000 tested, 1.2% active; AID 588335, 2011; in the data active means inhibition above about 30%;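 further: 0% = DMSO wells and 100% = wells lacking the enzyme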
Mtb FBA inh conf: M. tuberculosis aldolase blockers, biochemical, fluorescence, strain H37Rv, confirmation. inhibition, % at 1 µM. 5,600 tested, 78% active. shares compounds with FBA Mtb inh. AID 651616, 2012. purified M. tuberculosis FBA, fluorescence read-out; in the data active means inhibition above about 27%;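 further: 0% = vehicle wells and 100% = reference inhibitor wells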
GDH-TPI counter-2: GDH-TPI coupling enzyme inhibitors, artefact control for M. tuberculosis FBA inhibitor project, biochemical, fluorescence, high throughput | shares compounds with FBA Mtb inh | GDH-TPI coupled enzyme counterscreen | inhibition, % at 1 µM | 5,600 tested, 81% active; in the data active means inhibition above about 10%
An asterisk follows results filed as active; ? = inconclusive; nt = not tested or not shown; + = active, no number. A selection: hits, their analogues and other compounds. The true share with any hit is near 6.6%. Unless noted, no stated cut-off is given here; in the data, active means inhibition above about 30%; inconclusive means no clear call, values can overlap the other calls; inactive means below that.

SMILES	BoNT A protease	Autofluor counter	Anthrax LF inh2	FBA Mtb inh	BoNT-F LC inh	GDH-TPI counter-1	Mtb FBA inh conf	GDH-TPI counter-2
CN(C)CCCNc1cc(C(C)(C)C)nc2c(-c3ccc(Cl)cc3)cnn12	-4	2954	-1	14	-28	6	nt	nt
N#Cc1c(N)n(-c2cccc(O)c2)c2nc3ccccc3nc12	0	4595	-3	84*	-14	20	+	+
C=CCn1c(O)c(C(CC)=Nc2ccccc2NC(C)=O)c(=O)[nH]c1=O	0	8842	5	1	-5	-4	nt	nt
Cc1cc(NC(=O)CCc2ccccc2)c([N+](=O)[O-])cc1C	0	2529	1	2	0	7	nt	nt
CCCC(=O)N1CCC1(C)C(=O)NS(=O)(=O)c1cccc(Cl)c1 (centres undefined)	0	4072	-2	0	-2	-6	nt	nt
CCN(CC)CCOc1cc2c(nn1)Oc1ccccc1N2C	2	6685	-2	56*	0	27	164*	154*
O=c1cc(-c2ccccc2)nc2cc(-c3ccco3)[nH]n12	-3	3534	10	11	2	-1	nt	nt
Cc1c(Cc2ccccc2)c(=O)oc2c(C)c(OCC(=O)N[C@@H](Cc3ccccc3)C(=O)O)ccc12	-1	5841	-7	53*	-5	12	+	+
O=C(NCCc1ccccc1F)N[C@@H](Cc1ccccc1)C(=O)O	0	3905	-2	2	-23	-4	nt	nt
CCc1nc2c(OCc3cccc(Cl)c3)cccn2c1N(C)C(C)=O	0	2948	-4	2	-4	13	nt	nt
O=C(CCC1CCCCC1)Nc1nncs1	-5	4013	-4	2	?	-7	nt	nt
O=C(NNC(=O)C1C2CCCCC21)c1coc(=O)c(Br)c1 (centres undefined)	-2	3939	3	54*	?	15	86*	50*
Cc1cc(=O)oc2c(C)c(OC3CCCCC3=O)ccc12 (centres undefined)	-7	3831	10	39*	-1	21	+	192*
CCCCCCn1c(-c2cccs2)n[nH]c1=S	-1	4213	-1	48*	-4	183*	-4	-7
CCCCNC(=O)N(O)C1N(/N=C/c2ccccc2F)C(=S)SC1(C)C (centres undefined)	0	3867	-8	1	4	10	nt	nt
COc1cc(-c2nnc(-c3ccccc3)o2)cc(OC)c1OC	0	3248	-2	8	-11	11	nt	nt
COc1ccc(-n2c(SCC(=O)C(C)(C)C)nc3c(sc(=S)n3-c3ccccc3)c2=O)c(OC)c1	-4	3978	-3	2	6	9	nt	nt
COc1ccc(-n2cnc3cc(NCc4cccs4)ccc32)cc1	1	3601	-5	3	-15	12	nt	nt
O=C(CSc1nc(-c2ccccc2)c(-c2ccccc2)[nH]1)N1CCN(S(=O)(=O)c2ccccc2)CC1	-1	5999	-4	10	-8	-2	nt	nt
NC(=O)c1ccccc1NS(=O)(=O)Cc1ccccc1	nt	nt	nt	62*	nt	4	84*	66*
COc1ccc(NCc2cc(=O)oc3cc(NC(C)=O)ccc23)cc1	-3	4185	-2	73*	-18	16	121*	88*
COc1ccc(COCC(O)CN2CCC(CN3C(=O)c4cccc5cccc(c45)C3=O)CC2)cc1OC (centres undefined)	0	2084	-2	30*	-3	14	-1	-2
Cc1csc(SCC(=O)N(C)CC(=O)Nc2ccc(F)cc2)n1	0	3934	-3	28*	-1	-6	29*	13*
CCCCN(C(=S)Nc1cccc(C)c1C)c1c(N)n(CCC)c(=O)[nH]c1=O	-1	4174	-5	1	-1	22	nt	nt
COc1ccc(Cn2cc(Cn3c4ccccc4c(=O)n3C(C)C)nn2)cc1	0	4135	6	105*	-3	nt	77*	55*
SMILES	BoNT A protease	Autofluor counter	Anthrax LF inh2	FBA Mtb inh	BoNT-F LC inh	GDH-TPI counter-1	Mtb FBA inh conf	GDH-TPI counter-2
COc1ccc2oc(=O)c(C(=O)NCC3CCCO3)cc2c1 (centres undefined)	1	4939	-5	64*	-13	15	79*	59*
COc1cc2oc(=O)c(CC(=O)N3C[C@H]4C[C@@H](C3)c3cccc(=O)n3C4)c(C)c2cc1Cl	0	5281	1	45*	-2	20	35*	28*
C=C(C)Cn1c(CN(C)Cc2ccccc2)nc2c1c(=O)n(C)c(=O)n2C	0	3459	-7	-1	5	-13	nt	nt
COc1c(C)cc(S(=O)(=O)NCc2ccco2)c(C)c1C	0	4926	2	-4	-2	-8	nt	nt
CCOC(=O)CC1(CC(=O)OCC)NC(=O)c2c(C)sc(C(=O)OCC)c2N1	0	2454	-10	31*	-13	14	5	3
CN(C)c1ccc(-c2nc3cc(N)ccc3o2)cc1	4	4817	-2	36*	?	49*	70*	55*
Cc1c(CCO)c(=O)n(C)n1C(=O)c1ccc(F)cc1	0	5409	-2	2	4	4	nt	nt
CC1CC(C)(C)CC2(C1)NC(=O)N(CC(=O)N1CCN(S(=O)(=O)c3cccs3)CC1)C2=O (centres undefined)	0	3588	6	-1	-8	-3	nt	nt
COc1ccc(NC(=O)c2nc3ccccc3s2)cc1	-1	1990	-1	3	-6	14	nt	nt
CC(=O)N=c1c(C#N)cc2c(=O)n3ccccc3nc2n1Cc1ccccc1	5	2676	-1	28*	-10	-7	122*	108*
Cn1c(=S)ccc2ccccc21	2	4520	-3	-1	2	4	nt	nt
COc1ccc2oc(=O)c(C(=O)N3CCN(C(=O)c4ccccc4)CC3)cc2c1	-5	4115	-1	27*	-15	1	119*	92*
